MITF primary: blocks human microphthalmia-associated transcription factor | AlphaScreen MITF homodimerization, bead proximity signal | inhibition, % at 2.6 µM | 650,000 compounds, 0.91% hits | AID 1259374; in the data active = inhibition above about 50%;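 note: 0% = vehicle wells with protein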
TEAD-YAP inh: TEAD-YAP interaction inhibition | inhibition, % at 9.12 µM | HEK-TIYL cells, TEAD-Gal4/YAP UAS-luciferase luminescence | 640,000 compounds, 1.4% hits; in the data active = inhibition above about 32%;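 note: 0% = median of test compound wells and 100% = reference inhibitor wells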
GPR151 activ: human GPR151 activation; Q8TDV0; PathHunter beta-arrestin GPR151 cells, luminescence; activation, % at 11.2 µM; 650,000 compounds, 1% hits; in the data active = activation above about 4.9%;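 note: 0% = median of compound wells and 100% = cells with positive control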
FBW7 activator: human FBW7 E3 ligase activation, primary screen; normalized activity (activation), % at 26.1 µM; 650,000 compounds, 0.13% hits; AlphaScreen FBW7–phospho-cyclin E peptide binding, activator screen; in the data active = normalized activity above about 1.9%;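 note: purified mutant Fbw7 with reduced substrate affinity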
Target sequence (Q969H0 whole entry, looked up): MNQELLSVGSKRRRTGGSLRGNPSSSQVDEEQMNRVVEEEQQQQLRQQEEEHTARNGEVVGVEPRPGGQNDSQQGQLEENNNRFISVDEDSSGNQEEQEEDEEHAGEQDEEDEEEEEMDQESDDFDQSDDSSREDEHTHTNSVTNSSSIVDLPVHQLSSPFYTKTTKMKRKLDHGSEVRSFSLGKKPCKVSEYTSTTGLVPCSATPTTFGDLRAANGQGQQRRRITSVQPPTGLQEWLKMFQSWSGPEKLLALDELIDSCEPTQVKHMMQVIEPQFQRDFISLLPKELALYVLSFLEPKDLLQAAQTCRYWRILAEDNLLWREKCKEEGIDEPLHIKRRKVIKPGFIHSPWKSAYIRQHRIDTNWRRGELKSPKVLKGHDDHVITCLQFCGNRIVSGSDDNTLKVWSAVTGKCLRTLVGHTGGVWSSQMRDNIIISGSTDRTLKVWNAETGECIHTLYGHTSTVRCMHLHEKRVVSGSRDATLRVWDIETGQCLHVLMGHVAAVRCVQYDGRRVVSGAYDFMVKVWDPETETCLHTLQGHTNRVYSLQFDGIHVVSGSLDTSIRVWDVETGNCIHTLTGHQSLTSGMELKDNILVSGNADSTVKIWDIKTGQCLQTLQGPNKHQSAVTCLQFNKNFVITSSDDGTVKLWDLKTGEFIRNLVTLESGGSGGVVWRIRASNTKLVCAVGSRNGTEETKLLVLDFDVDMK
Numbers without * were called inactive. Rows were chosen to be rich in hits. Some 3.4% of all compounds tested hit in one or more screens of this group.

How did COc1ccc(C(=O)On2c(-c3cccc(Cl)c3)nc3ccccc3c2=O)cc1Br do in these assays?
MITF primary: -7; TEAD-YAP inh: -3; GPR151 activ: -1; FBW7 activator: 0

Results for Cc1csc(=Nc2ccccc2F)n1/N=C/c1ccsc1 ?
MITF primary: 10; TEAD-YAP inh: -12; GPR151 activ: -2; FBW7 activator: 0

What do the screens show for `CC1CCCN(C(=O)Cn2nc(Cc3cccnc3)c3ccccc3c2=O)C1` (centres undefined)?
MITF primary: 3; TEAD-YAP inh: 3; GPR151 activ: 0; FBW7 activator: 0

What do the screens show for `Cc1c(Nc2c([N+](=O)[O-])cc([N+](=O)[O-])cc2[N+](=O)[O-])c(=O)n(-c2ccccc2)n1C`?
MITF primary: 19; TEAD-YAP inh: -2; GPR151 activ: -1; FBW7 activator: 2

Results for COc1cccc(C2C=C(c3ccc(C)cc3)Nc3nnnn32)c1 (centres undefined) ?
MITF primary: 4; TEAD-YAP inh: 32*; GPR151 activ: 0; FBW7 activator: 0

Results for CC1=C(C(=O)N2CCCCC2)C(c2ccsc2)C2=C(CCCC2=O)N1 (centres undefined) ?
MITF primary: -15; TEAD-YAP inh: -2; GPR151 activ: 2; FBW7 activator: 0

What do the screens show for `CCN(CC)c1ccc2nc3c4ccccc4c(=O)cc-3oc2c1`?
MITF primary: 8; TEAD-YAP inh: 34*; GPR151 activ: 2; FBW7 activator: 0

How did CC(C)(C)C(=O)Nc1ccc(C(=O)Nc2ccccc2[N+](=O)[O-])cc1 do in these assays?
MITF primary: 11; TEAD-YAP inh: -51; GPR151 activ: -1; FBW7 activator: 0

How did Cc1ccc2nc(-c3ccc([N+](=O)[O-])cc3)cn2c1 do in these assays?
MITF primary: -4; TEAD-YAP inh: -34; GPR151 activ: -2; FBW7 activator: 0

What do the screens show for `CC(=O)N(/N=C1\Sc2ccccc2C1=O)c1ccccc1[N+](=O)[O-]`?
MITF primary: 25; TEAD-YAP inh: 59*; GPR151 activ: -1; FBW7 activator: 0

Results for Cc1ccc2nc(-c3ccc(NC(=O)CSc4ncn[nH]4)cc3)sc2c1 ?
MITF primary: 4; TEAD-YAP inh: 73*; GPR151 activ: -2; FBW7 activator: 0

How did O=C(Nc1sc2c(c1C(=O)O)CCCC2)c1ccc(F)cc1 do in these assays?
MITF primary: -1; TEAD-YAP inh: 36*; GPR151 activ: -5; FBW7 activator: 0

Results for CCN(CC)c1ccc(N2CCN(S(=O)(=O)c3cc(C)ccc3OC)CC2)nn1 ?
MITF primary: 9; TEAD-YAP inh: 54*; GPR151 activ: 1; FBW7 activator: 0

How did O=C(Cc1ccc(F)cc1)N/N=C/c1c(O)n(-c2ccccc2Cl)c(=O)c2ccccc12 do in these assays?
MITF primary: 19; TEAD-YAP inh: 60*; GPR151 activ: -2; FBW7 activator: -1

Results for COc1ccc(/C(C)=N/Nc2nc3c(c(=O)[nH]c(=O)n3C)n2CCC(C)C)cc1 ?
MITF primary: -14; TEAD-YAP inh: 5; GPR151 activ: -1; FBW7 activator: 0

How did O=C(Nc1nnc(SCc2ccccc2)s1)c1ccccc1[N+](=O)[O-] do in these assays?
MITF primary: -2; TEAD-YAP inh: 7; GPR151 activ: 1; FBW7 activator: 0

What do the screens show for `O=C(CCc1nnc(Cc2c[nH]c3ccccc23)o1)NCCn1ccc2ccccc21`?
MITF primary: 12; TEAD-YAP inh: 0; GPR151 activ: 0; FBW7 activator: 2.3*

How did CC[n+]1ccc(/C=C/c2ccc(OC)cc2OC)cc1 do in these assays?
MITF primary: 2; TEAD-YAP inh: 42*; GPR151 activ: -1; FBW7 activator: 0

How did COc1cc(NC(=O)c2csc(NC3CCN(Cc4ccccc4)CC3)n2)cc(OC)c1OC do in these assays?
MITF primary: -4; TEAD-YAP inh: -6; GPR151 activ: 3; FBW7 activator: 0

What do the screens show for `COc1ccc(CCNc2ncnc3sccc23)cc1OC`?
MITF primary: 19; TEAD-YAP inh: 56*; GPR151 activ: 3; FBW7 activator: 1

Results for CCOC(=O)Nc1c(C)cc(C)cc1[N+](=O)[O-] ?
MITF primary: 8; TEAD-YAP inh: 50*; GPR151 activ: 0; FBW7 activator: 0

How did CCn1c(C(O)c2cc(OC)c(OC)c(OC)c2)nc2ccccc21 (centres undefined) do in these assays?
MITF primary: 16; TEAD-YAP inh: 9; GPR151 activ: 0; FBW7 activator: 2.3*

How did O=C(Cc1ccccc1)Nc1ncc(Cc2ccccc2)s1 do in these assays?
MITF primary: 6; TEAD-YAP inh: -1; GPR151 activ: -1; FBW7 activator: 0

How did COc1cc(Br)cc(C=Nc2c(C)n(C)n(-c3ccccc3)c2=O)c1O do in these assays?
MITF primary: -3; TEAD-YAP inh: -8; GPR151 activ: 0; FBW7 activator: 0

Results for Cc1cc(Cl)ccc1NC(=O)C(=O)N/N=C/c1ccc([N+](=O)[O-])cc1 ?
MITF primary: -1; TEAD-YAP inh: -3; GPR151 activ: -1; FBW7 activator: 0

Results for COc1ccc(NC(=O)/C(C#N)=C/c2ccc(-c3ccccc3C(=O)O)o2)cc1 ?
MITF primary: -9; TEAD-YAP inh: -5; GPR151 activ: -1; FBW7 activator: 0

How did Cc1cc(NS(=O)(=O)c2ccc(NC(=O)CCCC3CCCCC3)cc2)nc(C)n1 do in these assays?
MITF primary: -1; TEAD-YAP inh: 3; GPR151 activ: 0; FBW7 activator: 0

Results for CCCc1ccc(-c2ccc(OC(=O)c3ccccc3Cl)cc2)nc1 ?
MITF primary: -2; TEAD-YAP inh: 70*; GPR151 activ: -2; FBW7 activator: 0

Results for COc1ccc(C(=O)Nn2c(SCC(=O)Nc3ccc(C)c(Cl)c3)nc3ccccc3c2=O)cc1 ?
MITF primary: 7; TEAD-YAP inh: 75*; GPR151 activ: 1; FBW7 activator: 0

How did O=C(NC1CC1)c1cc([N+](=O)[O-])cc([N+](=O)[O-])c1 do in these assays?
MITF primary: -10; TEAD-YAP inh: -1; GPR151 activ: 0; FBW7 activator: 0

How did C/C(=N\NC(=O)c1nnn(-c2nonc2N)c1-c1ccccc1)c1ccc(O)cc1O do in these assays?
MITF primary: -2; TEAD-YAP inh: 43*; GPR151 activ: 2; FBW7 activator: 0

Results for COc1cc(S(=O)(=O)Nc2cc(OC)c(Cl)cc2OC)ccc1Cl ?
MITF primary: 13; TEAD-YAP inh: 50*; GPR151 activ: 3; FBW7 activator: 0

What do the screens show for `COc1cccc(C(=O)N2CCN(c3nc4nonc4nc3N3CCCCCC3)CC2)c1`?
MITF primary: -1; TEAD-YAP inh: -9; GPR151 activ: -1; FBW7 activator: 0

What do the screens show for `COc1ccc(/C(C)=N\NC(=O)c2ccccc2O)c(OC)c1`?
MITF primary: -3; TEAD-YAP inh: 85*; GPR151 activ: -3; FBW7 activator: 0

What do the screens show for `COc1ccc(OC)c(NS(=O)(=O)c2ccc(SC)cc2)c1`?
MITF primary: 16; TEAD-YAP inh: 52*; GPR151 activ: 1; FBW7 activator: 0

Screening data: PubChem BioAssay, The Scripps Research Institute Molecular Screening Center
